The list is not random: actives were taken first. Their share in the collection is about 19%.
TDP1 cell noCPT: qHTS for Inhibitors of human tyrosyl-DNA phosphodiesterase 1 (TDP1): qHTS in cells in absence of CPT | Potency, µM (series often up to 46.2 µM), most hits filed as inhibitors | DT40 Tdp1-/- hTDP1 cells, no CPT, ATP luminescence, 48 h | 15% of 420,000 active; further: nearly all actives have a fitted effect of over 55% in size
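Chicken DT40 Tdp1-/- cells complemented with human TDP1, screened without camptothecin (DMSO vehicle only), 400 cells/well. Compounds pin-transferred, cells incubated at 37 °C for at least 48 hr. Growth read as ATP-dependent luminescence (CellTiter-Glo, 30 min at RT).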
IL1B secr inh: inhibitors of inflammasome signaling (IL-1 beta secretion); THP-1 LPS/ATP IL-1B secretion, AlphaLISA, 16 h; hits give low values; AID 743279; 4.7% of 360,000 active; activity change, % at 57.5 µM; in the data active means activity change below about -50%; inconclusive means mostly about -30% to -49%
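Secreted IL-1B measured by AlphaLISA bead assay after 16 h compound exposure of THP-1 cells; compounds (final up to 57.5 uM) added 1 h before LPS (250 ng/mL) and ATP (1.25 mM) stimulation; lower signal means less secretion.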
HT1080-NT tox: kills 2HG-producing HT-1080-NT fibrosarcoma cells; HT-1080-NT fibrosarcoma viability, CellTiter-Glo ATP luminescence, 48 h; Potency, µM (series often up to 46.1 µM), most hits filed as cytotoxic; 1.6% of 360,000 active; AID 686970;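 further: NT is the 2HG producing partner of a matched IDH1 knockdown line; nearly all actives have a fitted effect of over 55% in size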
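Toxicity toward the 2HG-producing NT line was scored as %Activity, normalised to DMSO and no-cell wells, from CellTiter-Glo luminescence after 48 hours' treatment.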
TDP1 cell CPT: DT40-hTDP1 cell growth loss with CPT. chicken DT40 Tdp1-/-;hTDP1 cells + 20 nM CPT, ATP luminescence, 48 h. Potency, µM (titrated, usually from 46.2 µM), actives largely listed as inhibitors. 12% of 420,000 active; further: nearly all actives have a fitted effect of over 55% in size
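Cell growth measured by CellTiter-Glo luminescence after a minimum 48 h, 37 C compound exposure with 20 nM CPT in Tdp1-knockout DT40 cells stably expressing hTDP1, seeded 400/well; qHTS titration format.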
HT1080 IDH1KD tx: kills HT-1080 cells with IDH1 knockdown | HT-1080 IDH1 knockdown viability, ATP luminescence, 48 h | Potency, µM (doses to about 46.1 µM), actives largely listed as cytotoxic | 2% of 360,000 active
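In this qHTS, HT-1080 cells depleted of IDH1 are exposed for 48 h at 37 °C to compound titrations. Toxicity is scored from CellTiter-Glo luminescence, with DMSO as full viability and medium alone as none.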
Large screens that a line does not name were inactive. Unless noted, the call rests on the fitted dose curve; in most records, active means well fitted curve in the direction sought with a large enough effect; inconclusive means small, poorly fitted or top-dose-only effect, or another doubt; inactive means no such curve, though single readings can be large; an effect the other way counts as inactive or inconclusive.

CCN(CC)CC(=O)Nc1ccc(C)cc1C(=O)c1ccccc1	TDP1 cell noCPT inconclusive
COCCNC(=S)N(CCc1c(C)[nH]c2ccc(C)cc12)Cc1cc(OC)c(OC)c(OC)c1	TDP1 cell noCPT inconclusive, TDP1 cell CPT 18µM
CCCc1nc2ccc(C)cn2c1Cc1cccc(Cl)c1	TDP1 cell noCPT 16.4µM, HT1080-NT tox inconclusive, TDP1 cell CPT inconclusive, HT1080 IDH1KD tx inconclusive
CCC(C)[C@H](NS(=O)(=O)c1ccc(C)cc1)C(=O)N1CCC(C(=O)N2CCC(C(=O)OC)CC2)CC1 (stereo partly specified)	none
COc1ccc(Cl)cc1NC(=O)Cn1c(=O)oc2ccccc21	TDP1 cell noCPT inconclusive
Cc1ccc(CNC(=O)C(C)n2c(=O)cc(C(F)(F)F)c3c(C)nn(C)c32)cc1 (stereo unspecified)	TDP1 cell noCPT inconclusive, TDP1 cell CPT 26µM (no result: IL1B secr inh, HT1080-NT tox, HT1080 IDH1KD tx)
Cc1csc(NC(=O)c2cc3c(s2)-c2ccccc2OC3)n1	none
COc1ccc(C(CNC(=O)c2cc(S(=O)(=O)N3CCCC3)ccc2Cl)N2CCCC2)cc1 (stereo unspecified)	TDP1 cell noCPT inconclusive
COc1ccc(C(CCN2CCCC(C)C2)c2c(OC)cc(OC)c3c2OC(=O)CC3c2cc(OC)c(OC)c(OC)c2)cc1 (stereo unspecified)	TDP1 cell noCPT inconclusive, TDP1 cell CPT 16µM
CCN1CCN(C(=O)c2cnn3c(C(F)F)cc(-c4ccc(C)cc4)nc23)CC1	TDP1 cell noCPT inconclusive, IL1B secr inh inconclusive
CC(C)c1ccc(C2(C)NC(=O)N(C(C)C(=O)Nc3ccc(N4CCOCC4)cc3)C2=O)cc1 (stereo unspecified)	TDP1 cell noCPT 26µM, TDP1 cell CPT 15µM
CCOC(=O)c1ccc(NC(=O)C2COc3ccccc3O2)cc1 (stereo unspecified)	TDP1 cell noCPT inconclusive, HT1080-NT tox inconclusive
Cc1ccc2c(c1)C1CC(C)(O2)N(c2cccc(C(=O)NC3CCN(Cc4ccccc4)CC3)c2)C(=O)N1 (stereo unspecified)	TDP1 cell noCPT inconclusive, IL1B secr inh -53, HT1080-NT tox inconclusive, TDP1 cell CPT inconclusive, HT1080 IDH1KD tx inconclusive
COc1ccc([C@H]2CC(=O)C=C(c3c(C)cc(C)cc3C)C2)cc1	TDP1 cell noCPT inconclusive, TDP1 cell CPT inconclusive
COc1cccc(OC)c1OCCCCN1CCC(Cc2ccccc2)CC1	TDP1 cell noCPT 18µM, IL1B secr inh -77, HT1080-NT tox inconclusive, TDP1 cell CPT inconclusive, HT1080 IDH1KD tx inconclusive
CN(C)CCNC(=O)c1cc2c(s1)-c1ccccc1OC2	TDP1 cell noCPT inconclusive, HT1080-NT tox inconclusive, TDP1 cell CPT 16µM, HT1080 IDH1KD tx inconclusive
CCCNC(=O)[C@H](C)NC(=O)c1ccc(Br)cc1	none
CN(C)CC(CCC(CN(C)C)C(O)(c1ccccc1)c1ccccc1)C(O)(c1ccccc1)c1ccccc1 (stereo unspecified)	TDP1 cell noCPT 18µM, IL1B secr inh -85, TDP1 cell CPT 23µM, HT1080 IDH1KD tx inconclusive
CN1CCN(C(=O)C[C@H]2CC[C@H]3[C@@H](COC[C@@H](O)CN3Cc3cccc(F)c3)O2)CC1	none
Cc1cc(C)c2cc(CN(CCCN(C)C)C(=S)NCc3ccccc3)c(=O)[nH]c2c1	TDP1 cell noCPT inconclusive, IL1B secr inh -73, HT1080-NT tox inconclusive, TDP1 cell CPT 21µM, HT1080 IDH1KD tx inconclusive
Cc1nc2ccccc2c2oc(C(=O)Nc3ccc(C(C)C)cc3)cc12	TDP1 cell noCPT 21µM, HT1080-NT tox inconclusive, TDP1 cell CPT inconclusive, HT1080 IDH1KD tx inconclusive
COc1ccc(OCCSc2ncn[nH]2)cc1	none
CCCCC(=O)O[C@]1(C(=O)CO)CC[C@H]2[C@@H]3CCC4=CC(=O)CC[C@]4(C)[C@H]3[C@@H](O)C[C@@]21C	TDP1 cell noCPT inconclusive, IL1B secr inh -68.3, TDP1 cell CPT inconclusive
COc1ccc(CCNC(=O)Cn2cccc2C(=O)c2ccccc2)cc1OC	none
COC(=O)C1=C(CS(=O)(=O)c2ccccc2)NC(=O)NC1c1ccc(OC)c(OC)c1 (stereo unspecified)	TDP1 cell noCPT inconclusive, TDP1 cell CPT inconclusive
COc1cc(/C=C(\C#N)c2nc3ccccc3[nH]2)cc(OC)c1O	TDP1 cell noCPT 13µM, IL1B secr inh -60, TDP1 cell CPT 16µM
CCOc1ccc2nc(N(Cc3cccnc3)C(C)=O)sc2c1	none (no result: IL1B secr inh, HT1080-NT tox, HT1080 IDH1KD tx)
COc1ccccc1-c1cc(N)n[nH]1	TDP1 cell CPT inconclusive
CC1=C(C#N)c2nc(N)c(C#N)c(C)c2/C1=C\c1ccc(-c2ccccc2C(=O)O)o1	IL1B secr inh -88
COc1ccccc1C(CNC(=O)CNC(=O)c1ccc(Cl)c(Cl)c1)N1CCCC1 (stereo unspecified)	TDP1 cell noCPT 16µM
CC(NC1CCCCC1)C(=O)NN=C(c1ccccc1)c1ccccc1 (stereo unspecified)	TDP1 cell noCPT inconclusive, IL1B secr inh -63, TDP1 cell CPT inconclusive
Cc1ccc(C(=O)OCC(=O)c2c[nH]c3ccccc23)cc1NC(=O)c1ccco1	TDP1 cell noCPT 20.6µM, IL1B secr inh inconclusive, TDP1 cell CPT inconclusive
CC(C)CCNC(=O)c1ccc2c(c1)NC(=O)C(CS(=O)(=O)Cc1ccc(F)cc1)N2 (stereo unspecified)	TDP1 cell noCPT 16.4µM, TDP1 cell CPT 16.4µM (no result: IL1B secr inh, HT1080-NT tox, HT1080 IDH1KD tx)
COC(=O)c1cccnc1-n1c(=O)c2cccnc2n(Cc2cccc([N+](=O)[O-])c2)c1=O	TDP1 cell noCPT 11.6µM, TDP1 cell CPT inconclusive
Cc1occc1C(=O)N/N=C/C(Br)=C\c1ccccc1	TDP1 cell noCPT 12µM, IL1B secr inh inconclusive, TDP1 cell CPT 18µM
Cc1ccc(C(C)C)cc1S(=O)(=O)Nc1cccnc1	none
CCCCCC(=O)Nc1ccc(C(=O)CN2C(=O)NC3(CCCCCC3)C2=O)cc1	TDP1 cell noCPT 3.7µM, TDP1 cell CPT 5.8µM
COc1ccc(N(CC(=O)Nc2cc(C)ccc2C)S(=O)(=O)c2c(C)nn(C)c2C)cc1	TDP1 cell noCPT 26µM, TDP1 cell CPT inconclusive
COc1ccc(CCNC(=O)Cc2c(C)c3cc4c(C(C)(C)C)coc4c(C)c3oc2=O)cc1OC	TDP1 cell noCPT 8.2µM, TDP1 cell CPT 6.51µM (no result: IL1B secr inh, HT1080-NT tox, HT1080 IDH1KD tx)
O=C(OCC(=O)N1CCCCCC1)c1ccc(Cl)c(S(=O)(=O)N2CCCC2)c1	TDP1 cell noCPT inconclusive, TDP1 cell CPT 23.1µM
COc1cc(=O)n2c(c1C(=O)N(C)Cc1nonc1C)CCN(Cc1ccccc1F)CC2	none (no result: IL1B secr inh, HT1080-NT tox, HT1080 IDH1KD tx)
CCOC(=O)N1CCC(NC(=O)CS(=O)Cc2nc(-c3ccc(Cl)cc3)oc2C)CC1 (stereo unspecified)	TDP1 cell noCPT 14.6µM, HT1080-NT tox 18.4µM, TDP1 cell CPT inconclusive, HT1080 IDH1KD tx inconclusive
CCOc1ccc(NC(=O)CSc2nc(-c3ccccc3)c3cc(OCC)ccc3n2)cc1	TDP1 cell noCPT inconclusive, TDP1 cell CPT 15µM (no result: IL1B secr inh, HT1080-NT tox, HT1080 IDH1KD tx)
CC1(C(=O)Nc2cccc(OC(F)(F)F)c2)Cc2c(-c3cccc(C(N)=O)c3)ccnc2O1 (stereo unspecified)	TDP1 cell noCPT 21µM, HT1080-NT tox inconclusive, TDP1 cell CPT inconclusive, HT1080 IDH1KD tx inconclusive

Bioassay records: PubChem, National Center for Advancing Translational Sciences (NCATS)
